Measured values taken from PubChem BioAssay.
Calls of active or inactive are those of the source.

Columns and labels:
[1] = test system: PRMT1 (protein arginine N-methyltransferase 1); assay: PRMT1 binders on small-molecule microarrays, primary screen, biochemical, small-molecule microarray, 635 nm fluorescence (AID 1088); conditions: small-molecule microarray binding, higher = more signal;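 note: binding of Prmt1 protein to compounds spotted on small-molecule microarray slides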
[2] = yeast growth modulation, basal conditions, primary screen, YJM789 clinical isolate, OD600, 24 h (AID 1089);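 note: growth of clinical yeast isolate S. cerevisiae YJM 789 seeded 1000 cells per well; test concentration not given here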; conditions: S. cerevisiae YJM789 growth, higher = more signal, called active from +8 up or from −8 down
[3] = fission yeast growth modulation, primary screen, strain 972, OD600, 24 h, no modulator (AID 1090);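 note: basal condition with compound alone and no growth modifier present; test concentration not given here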; conditions: S. pombe 972 growth, higher = more signal, called active from +8 up or from −8 down
[4] = S. cerevisiae growth modulation with rapamycin, primary screen, strain BY4716, OD600, 96 h (AID 1091); conditions: higher = more signal, called active from +8 up or from −8 down; note: test concentration not given here
[5] = molecular target: Torsin-1A-interacting protein 2 (Homo sapiens) (UniProt Q8NFQ8); assay: LULL1 binders on small-molecule microarray, primary screen, cell lysate, human LULL1 lysate, 635/667 nm fluorescence (AID 1092); conditions: hLULL1 lysate binding, 635 nm fluorescence, higher = more signal;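 note: probe is lysate of COS7 cells overexpressing human LULL1; score merges per-feature 667 nm fluorescence with signal-to-noise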
[6] = E. coli growth modulation, two-sided OD650, primary screen, E. coli filamentation project, strain DRC41, 24 h (AID 1093); conditions: OD650, 24 h, higher = more signal, called active from +8 up or from −8 down;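 note: MC1000 strain lacking acrAB efflux and sulA so SOS filamentation is blocked; test concentration not given here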
[7] = small-molecule microarray binders of probe aLefty2, primary screen, biochemical, biotinylated probe, 635/667 nm fluorescence (AID 1094); conditions: higher = more signal;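 note: score merges spot fluorescence near 667 nm with spot signal-to-noise ratio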
[8] = test system: Noggin (protein binding on small-molecule microarray); assay: Noggin binders on small-molecule microarray, primary screen, biochemical, 635/667 nm fluorescence (AID 1095); conditions: 635 nm fluorescence, higher = more signal;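 note: score merges 667 nm feature fluorescence with signal to noise over triplicate slides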
[9] = molecular target: Neurogenic locus notch homolog protein 3 (Homo sapiens) (UniProt Q9UM47); assay: NOTCH3 binders on small-molecule microarray, primary screen, biochemical, 635/667 nm fluorescence (AID 1096); conditions: NOTCH3 binding, 635 nm fluorescence, higher = more signal
[10] = small-molecule microarray binders of probe aEGFR, primary screen, biochemical, biotinylated probe, 635/667 nm fluorescence (AID 1097); conditions: higher = more signal;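 note: probe is a biotinylated anti-EGFR antibody binding compounds printed on slides; score combines fluorescence near 667 nm and signal to noise of each spot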

Sequence of Torsin-1A-interacting protein 2 (Homo sapiens) (Q8NFQ8 whole entry, looked up): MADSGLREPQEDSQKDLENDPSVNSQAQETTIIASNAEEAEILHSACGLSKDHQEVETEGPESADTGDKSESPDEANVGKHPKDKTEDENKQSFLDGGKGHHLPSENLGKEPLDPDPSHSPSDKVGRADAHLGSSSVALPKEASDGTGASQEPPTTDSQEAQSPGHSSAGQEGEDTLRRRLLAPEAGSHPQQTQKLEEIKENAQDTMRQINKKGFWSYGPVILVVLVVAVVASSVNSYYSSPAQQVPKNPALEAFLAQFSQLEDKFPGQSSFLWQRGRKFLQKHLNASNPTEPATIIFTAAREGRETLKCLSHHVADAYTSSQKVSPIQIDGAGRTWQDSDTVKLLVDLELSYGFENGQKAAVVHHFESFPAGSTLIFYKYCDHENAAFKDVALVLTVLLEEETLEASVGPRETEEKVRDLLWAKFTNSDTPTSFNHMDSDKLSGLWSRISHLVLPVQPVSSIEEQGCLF
Sequence of Neurogenic locus notch homolog protein 3 (Homo sapiens) (Q9UM47 whole entry, looked up): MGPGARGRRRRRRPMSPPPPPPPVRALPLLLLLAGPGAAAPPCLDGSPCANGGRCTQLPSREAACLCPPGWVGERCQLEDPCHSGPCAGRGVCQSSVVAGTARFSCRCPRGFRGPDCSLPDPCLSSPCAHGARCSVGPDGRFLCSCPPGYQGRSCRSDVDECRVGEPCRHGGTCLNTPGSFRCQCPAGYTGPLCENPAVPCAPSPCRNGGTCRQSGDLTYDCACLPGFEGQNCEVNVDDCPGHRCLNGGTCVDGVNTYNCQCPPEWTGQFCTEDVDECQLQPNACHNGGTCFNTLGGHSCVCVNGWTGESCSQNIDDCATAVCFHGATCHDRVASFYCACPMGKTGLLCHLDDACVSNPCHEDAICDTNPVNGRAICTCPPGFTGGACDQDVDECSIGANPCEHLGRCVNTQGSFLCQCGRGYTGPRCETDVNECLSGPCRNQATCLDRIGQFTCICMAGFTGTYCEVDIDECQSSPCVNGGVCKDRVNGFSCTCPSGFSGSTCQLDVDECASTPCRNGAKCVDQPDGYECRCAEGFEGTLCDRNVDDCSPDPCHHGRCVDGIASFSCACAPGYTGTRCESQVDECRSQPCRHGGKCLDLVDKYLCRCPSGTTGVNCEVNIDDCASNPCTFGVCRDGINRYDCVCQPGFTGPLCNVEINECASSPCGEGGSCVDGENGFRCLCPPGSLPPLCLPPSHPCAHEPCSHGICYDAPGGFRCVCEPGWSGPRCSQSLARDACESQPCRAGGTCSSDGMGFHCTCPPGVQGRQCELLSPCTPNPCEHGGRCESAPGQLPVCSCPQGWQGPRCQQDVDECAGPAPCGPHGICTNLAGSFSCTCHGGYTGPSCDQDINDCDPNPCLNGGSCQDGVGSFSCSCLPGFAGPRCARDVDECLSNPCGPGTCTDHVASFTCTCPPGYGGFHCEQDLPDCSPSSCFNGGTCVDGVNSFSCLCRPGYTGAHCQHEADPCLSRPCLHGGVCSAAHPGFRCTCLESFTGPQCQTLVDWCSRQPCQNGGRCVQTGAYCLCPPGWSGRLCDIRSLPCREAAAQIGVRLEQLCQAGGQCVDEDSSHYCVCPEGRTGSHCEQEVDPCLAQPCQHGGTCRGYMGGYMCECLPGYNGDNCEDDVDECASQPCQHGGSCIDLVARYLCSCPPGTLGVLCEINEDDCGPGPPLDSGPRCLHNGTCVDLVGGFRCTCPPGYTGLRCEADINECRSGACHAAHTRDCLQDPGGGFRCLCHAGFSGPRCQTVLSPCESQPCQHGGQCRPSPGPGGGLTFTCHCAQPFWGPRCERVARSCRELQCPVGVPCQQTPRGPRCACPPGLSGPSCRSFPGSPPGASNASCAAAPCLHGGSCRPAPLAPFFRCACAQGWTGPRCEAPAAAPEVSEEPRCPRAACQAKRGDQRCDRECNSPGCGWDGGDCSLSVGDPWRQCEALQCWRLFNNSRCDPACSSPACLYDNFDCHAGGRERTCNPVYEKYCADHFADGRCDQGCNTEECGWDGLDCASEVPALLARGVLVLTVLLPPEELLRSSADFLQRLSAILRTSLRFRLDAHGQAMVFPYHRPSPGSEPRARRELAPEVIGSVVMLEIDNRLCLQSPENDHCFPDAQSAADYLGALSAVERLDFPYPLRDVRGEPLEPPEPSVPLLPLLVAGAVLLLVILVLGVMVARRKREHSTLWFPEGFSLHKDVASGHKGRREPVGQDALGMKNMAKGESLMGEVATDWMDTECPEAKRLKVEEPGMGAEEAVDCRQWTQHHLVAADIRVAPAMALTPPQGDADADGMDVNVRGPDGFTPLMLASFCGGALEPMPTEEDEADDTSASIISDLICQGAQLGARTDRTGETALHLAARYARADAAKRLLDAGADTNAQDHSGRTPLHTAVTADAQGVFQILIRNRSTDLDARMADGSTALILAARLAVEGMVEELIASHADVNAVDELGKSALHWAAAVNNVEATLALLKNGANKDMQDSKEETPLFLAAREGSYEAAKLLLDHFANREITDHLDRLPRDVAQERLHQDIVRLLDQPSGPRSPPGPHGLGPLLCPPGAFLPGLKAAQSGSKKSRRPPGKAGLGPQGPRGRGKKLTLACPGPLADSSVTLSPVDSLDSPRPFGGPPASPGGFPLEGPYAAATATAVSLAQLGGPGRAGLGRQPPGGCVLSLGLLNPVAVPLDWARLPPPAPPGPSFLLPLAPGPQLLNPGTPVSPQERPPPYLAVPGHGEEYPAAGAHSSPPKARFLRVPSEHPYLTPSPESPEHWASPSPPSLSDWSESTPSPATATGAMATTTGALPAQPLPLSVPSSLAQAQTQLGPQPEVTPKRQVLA

For CC(=O)N1Cc2ccccc2C[C@@]2(COC(c3ccc(OCCCO)cc3)=N2)C1=O, the composite z-score [1] was 1.55, the z-score [2] was -3.98 (inactive) and the z-score [3] was -0.737 (inactive). For the same compound, the z-score [4] was -0.965 (inactive), the composite z-score [5] was 2.25 and the z-score [6] was 1.81 (inactive). It also gave a composite z-score [7] of 0.518, a composite z-score [8] of 0.515 and a composite z-score [9] of 1.03. The composite z-score [10] was 0.119.
For COCCOC(=O)N1C(=O)[C@@]2(c3cc(C#CCNC(N)=O)ccc31)[C@H](C(=O)NC[C@H](O)c1ccccc1)[C@H]1C(=O)O[C@H](c3ccccc3)[C@H](c3ccccc3)N1[C@@H]2c1ccccc1OCCO, the composite z-score [1] was 1.55, the z-score [2] was 1.56 (inactive) and the z-score [3] was 1.11 (inactive). For the same compound, the z-score [4] was 3.45 (inactive), the composite z-score [5] was 2.6 and the z-score [6] was -0.124 (inactive). For the same compound, the composite z-score [7] was -0.0644, the composite z-score [8] was 1.72 and the composite z-score [9] was 0.98. For the same compound, the composite z-score [10] was -0.118.
With O=C1NC(=O)C2C1C=CC(C(O)c1ccccc1)N2Nc1ccc(Cl)cc1Cl (stereo not given) the composite z-score [1] was 1.56, the z-score [2] was -25.6 (active) and the z-score [3] was -4.35 (inactive). The z-score [4] was -1.48 (inactive), the composite z-score [5] was 3.74 and the z-score [6] was -1.8 (inactive). The composite z-score [7] was 0.0847, the composite z-score [8] was 0.385 and the composite z-score [9] was 1.12. It also gave a composite z-score [10] of 0.063.
With O=C(NCc1ccccc1)[C@@]1(CCS(=O)(=O)c2ccccc2)N=C(c2ccc(OCCCO)cc2)O[C@H]1c1ccccc1 the composite z-score [1] was 1.56, the z-score [2] was 1.72 (inactive) and the z-score [3] was -0.129 (inactive). For the same compound, the z-score [4] was 34.4 (active), the composite z-score [5] was 3.56 and the z-score [6] was 0.988 (inactive). The composite z-score [7] was 0.215, the composite z-score [8] was 0.878 and the composite z-score [9] was 1.06. The composite z-score [10] was 0.116.
With CCCCc1cn(C[C@H](Cc2ccccc2)NC(=O)N[C@H](CO)CCc2oc(C(C)=O)c(C(=O)OC)c2C(=O)OC)nn1 the composite z-score [1] was 1.54, the z-score [2] was -0.425 (inactive) and the z-score [3] was -0.0326 (inactive). For the same compound, the z-score [4] was -0.173 (inactive), the composite z-score [5] was 1.7 and the z-score [6] was 0.0003 (inactive). The composite z-score [7] was 0.165, the composite z-score [8] was 1.14 and the composite z-score [9] was 1.1. It also gave a composite z-score [10] of 0.114.
For CCCC[C@H]1OB(O)C[C@H]2C1=C(COc1ccccc1)C[C@H]1C(=O)N(C)C(=O)[C@H]12, the composite z-score [1] was -0.0361, the z-score [2] was -0.454 (inactive) and the z-score [3] was -1.03 (inactive). The z-score [4] was -0.861 (inactive), the composite z-score [5] was 0.265 and the z-score [6] was -0.632 (inactive). The composite z-score [7] was 0.0784, the composite z-score [8] was 0.231 and the composite z-score [9] was 0.187. It also gave a composite z-score [10] of -0.0714.
With CC1CC/C=C\[C@H]2OC34C=CCN(c5ccc(Cl)cc5)C(=O)[C@H]3N(CCO)C(=O)[C@]4(C)C2C(=O)O1 (stereo not given in full) the composite z-score [1] was 0.517, the z-score [2] was -1.51 (inactive) and the z-score [3] was -1.4 (inactive). The z-score [4] was -0.528 (inactive), the composite z-score [5] was 0.139 and the z-score [6] was 0.613 (inactive). For the same compound, the composite z-score [7] was -0.0619, the composite z-score [8] was -0.504 and the composite z-score [9] was 0.105. For the same compound, the composite z-score [10] was -0.166.
With C=CCNC(=O)[C@@H]1[C@H]2C(=O)O[C@H](c3ccccc3)[C@H](c3ccccc3)N2[C@H](c2ccccc2OCCO)[C@@]12C(=O)N(C(=O)OCCOC)c1ccc(C#CCNC(N)=O)cc12 the composite z-score [1] was 1.46, the z-score [2] was 1.11 (inactive) and the z-score [3] was 0.731 (inactive). The z-score [4] was 2.72 (inactive), the composite z-score [5] was 2.85 and the z-score [6] was -0.395 (inactive). The composite z-score [7] was 0.0395, the composite z-score [8] was 0.61 and the composite z-score [9] was 1.12. For the same compound, the composite z-score [10] was 0.0149.
With CN(C)CCCNC(=O)[C@@]1(C)c2ccccc2C(=O)N(Cc2cc(F)cc(C(F)(F)F)c2)[C@H]1c1ccc(CO)cc1 the composite z-score [1] was 0.936, the z-score [2] was -1.46 (inactive) and the z-score [3] was -2.05 (inactive). For the same compound, the z-score [4] was -2.02 (inactive), the composite z-score [5] was 3.12 and the z-score [6] was 0.0544 (inactive). The composite z-score [7] was -0.203, the composite z-score [8] was -0.986 and the composite z-score [9] was -0.604. It also gave a composite z-score [10] of -0.237.
In the case of N#Cc1ccc(NN2C(C(O)c3c(F)cccc3Cl)C=CC3C(=O)N(c4ccccc4)C(=O)C32)cc1 (stereo not given), the composite z-score [1] is reported as 1.19, the z-score [2] is reported as 0.432 (inactive) and the z-score [3] is reported as 1.62 (inactive). For the same compound, the z-score [4] was 2.48 (inactive), the composite z-score [5] was 3.53 and the z-score [6] was -0.62 (inactive). The composite z-score [7] was 0.222, the composite z-score [8] was -0.109 and the composite z-score [9] was 1.06. The composite z-score [10] was -0.244.
For CC(C)C[C@@H]1NC(=O)[C@H]2C[C@@H](C(=O)NCCCCCCN)[C@@H](c3ccc(O)cc3)N2C1=O, the composite z-score [1] was 1.17, the z-score [2] was -0.582 (inactive) and the z-score [3] was -0.464 (inactive). The z-score [4] was -0.283 (inactive), the composite z-score [5] was 2.32 and the z-score [6] was -0.11 (inactive). The composite z-score [7] was 0.679, the composite z-score [8] was 0.696 and the composite z-score [9] was 0.529. It also gave a composite z-score [10] of 0.125.
In the case of O=C1C2C=CC(C(O)C(c3ccccc3)c3ccccc3)N(n3cnnc3)C2C(=O)N1Cc1ccccc1 (stereo not given), the composite z-score [1] is reported as 1.44, the z-score [2] is reported as -0.743 (inactive) and the z-score [3] is reported as -0.615 (inactive). For the same compound, the z-score [4] was -0.771 (inactive), the composite z-score [5] was 3.25 and the z-score [6] was -1.21 (inactive). For the same compound, the composite z-score [7] was -0.109, the composite z-score [8] was 0.531 and the composite z-score [9] was 1.1. For the same compound, the composite z-score [10] was -0.167.
With [N-]=[N+]=NCc1ccccc1[C@@H]1OC(c2ccc(OCCCO)cc2)=N[C@]1(CCS(=O)(=O)c1ccccc1)C(=O)NCCN1CCOCC1 the composite z-score [1] was 1.53, the z-score [2] was 0.36 (inactive) and the z-score [3] was 0.517 (inactive). The z-score [4] was 0.766 (inactive), the composite z-score [5] was 3.37 and the z-score [6] was 0.283 (inactive). For the same compound, the composite z-score [7] was 0.0542, the composite z-score [8] was 1.78 and the composite z-score [9] was 1.04. The composite z-score [10] was 0.208.
In the case of CCOC1=C2C(CN(S(=O)(=O)c3ccc(C)cc3)C2c2ccc(C)cc2)C2C(=O)N(c3ccccc3)C(=O)C2C1 (stereo not given), the composite z-score [1] is reported as 0.952, the z-score [2] is reported as 0.218 (inactive) and the z-score [3] is reported as 1.86 (inactive). The z-score [4] was 0.852 (inactive), the composite z-score [5] was 1.96 and the z-score [6] was 0.0696 (inactive). The composite z-score [7] was -0.0515, the composite z-score [8] was 0.257 and the composite z-score [9] was 0.875. The composite z-score [10] was 0.0414.
With Cc1ccc(S[C@]2(C(=O)NC(C)C)CC(=O)N(Cc3ccccc3Cl)[C@@H]2c2ccc(CO)cc2I)cc1 the composite z-score [1] was 1.14, the z-score [2] was -1.59 (inactive) and the z-score [3] was -1.98 (inactive). The z-score [4] was 0.239 (inactive), the composite z-score [5] was 1.81 and the z-score [6] was 0.0987 (inactive). The composite z-score [7] was 0.0282, the composite z-score [8] was -0.28 and the composite z-score [9] was -0.317. For the same compound, the composite z-score [10] was -0.287.
In the case of O=C1OCCC/C=C\[C@H]2OC34C=CCN(c5ccc6ccccc6c5)C(=O)[C@H]3N(CCCCCCO)C(=O)[C@@H]4C12 (stereo not given in full), the composite z-score [1] is reported as 0.0502, the z-score [2] is reported as -1.96 (inactive) and the z-score [3] is reported as -1.15 (inactive). For the same compound, the z-score [4] was -0.533 (inactive), the composite z-score [5] was 0.132 and the z-score [6] was 1.1 (inactive). The composite z-score [7] was -0.25, the composite z-score [8] was -0.695 and the composite z-score [9] was 0.086. The composite z-score [10] was -0.0597.
For COc1ccc([Si](C)(C)[C@H]2[C@H](CCn3cc([C@H](O)c4ccccc4)nn3)O[C@@]3(C(=O)N(Cc4cccc(N5CCOC5=O)c4)c4ccccc43)[C@@H]2C)cc1, the composite z-score [1] was 0.961, the z-score [2] was -0.0578 (inactive) and the z-score [3] was 0.947 (inactive). The z-score [4] was 1.95 (inactive), the composite z-score [5] was 0.872 and the z-score [6] was -0.565 (inactive). The composite z-score [7] was 0.0342, the composite z-score [8] was 0.827 and the composite z-score [9] was 1.04. It also gave a composite z-score [10] of 0.117.
In the case of C=CC[C@]12N=C(c3ccc(OCCCO)cc3)O[C@H]1c1ccccc1N(Cc1ccccc1)C2=O, the composite z-score [1] is reported as 1.46, the z-score [2] is reported as -0.523 (inactive) and the z-score [3] is reported as -0.371 (inactive). For the same compound, the z-score [4] was 1.89 (inactive), the composite z-score [5] was 1.04 and the z-score [6] was 0.508 (inactive). The composite z-score [7] was 0.331, the composite z-score [8] was 0.313 and the composite z-score [9] was 0.483. For the same compound, the composite z-score [10] was -0.0692.
